DT40 TDP1 no CPT: qHTS for Inhibitors of human tyrosyl-DNA phosphodiesterase 1 (TDP1): qHTS in cells in absence of CPT; DT40 Tdp1-/- hTDP1 cells, no CPT, ATP luminescence, 48 h; Potency, µM (highest dose often 46.2 µM), inactives show at the top dose activity change, negative = growth inhibition, hits mostly inhibitors; 15% of 420,000 active; AID 686978, 2013; also: % is scaled to controls: 0 for no effect and ±100 for the full control effect; nearly all actives have a fitted effect of over 55% in size
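DT40 Tdp1-/-;hTDP1 cells, no CPT (DMSO vehicle only), 400 cells/well; compounds pin-transferred; ≥48 hr, 37 °C; CellTiter-Glo 30 min RT dark, luminescence read.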
TDP1 cell CPT: qHTS for Inhibitors of human tyrosyl-DNA phosphodiesterase 1 (TDP1): qHTS in cells in presence of CPT. chicken DT40 Tdp1-/-;hTDP1 cells + 20 nM CPT, ATP luminescence, 48 h. Potency, µM (highest dose often 46.2 µM), for the others: at the top dose activity change, negative = growth inhibition, usual class: inhibitors. 12% of 420,000 active. AID 686979, 2013; also: % is scaled to controls: 0 for no effect and ±100 for the full control effect; nearly all actives have a fitted effect of over 55% in size
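Chicken DT40 Tdp1-/- cells stably complemented with human TDP1 were seeded at 400 cells/well in medium containing 20 nM camptothecin, exposed to pin-transferred compounds, and grown at 37 °C for at least 48 hr. Viability was read as ATP luminescence.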
HT1080NT lethal: qHTS for induction of synthetic lethality in tumor cells producing 2HG: qHTS for the HT-1080-NT fibrosarcoma cell line | HT-1080-NT fibrosarcoma viability, CellTiter-Glo ATP luminescence, 48 h | Potency, µM (series often up to 46.1 µM), for inactives: at the top dose activity, negative = less viability, most hits filed as cytotoxic | 1.6% of 360,000 active;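 also: NT is the 2HG producing partner of a matched IDH1 knockdown line; 0% = DMSO-treated cells and -100% = media-only wells without cells; nearly all actives have a fitted effect of over 55% in size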
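Luminescent CellTiter-Glo readout after 48 hours of compound exposure at 37 degrees C defined viability of HT-1080-NT cells. Activity was normalized to DMSO wells and cell-free media wells; concentration-response curves were fitted and assigned curve classes.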
TGFb inhibitor: qHTS for Inhibitors of TGF-b. 1.2% of 410,000 active. Potency, µM (doses to about 46.1 µM), inactives show at the highest dose activity, negative = inhibition, actives largely listed as inhibitors. HepG2 CAGA-GFP TGF-b/SMAD3 reporter, GFP fluorescence, 18 h; TGF-beta stimulated, 500 pg/mL final; also: % is scaled to controls: 0 for no effect and ±100 for the full control effect; nearly all actives have a fitted effect of over 65% in size
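TGF-beta reporter screen: HEPG2 CAGA-GFP, 1% FBS, 500 pg/mL TGF-beta final, 18 h; per-cell GFP summed per well; curves fitted and categorized by class.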
HepG2 viability: qHTS for Inhibitors of TGF-b: Cytotox Counterscreen; HepG2 CAGA-GFP viability, ATP luminescence, 18 h; Potency, µM (titrated, usually from 46.1 µM), for inactives: at the highest dose activity change, negative = cytotoxicity, usual class: cytotoxic; 0.76% of 410,000 active; AID 588856, 2011
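CellTiter-Glo luminescence gave cytotoxicity after 18 hours at 37 degrees C. The cells were HepG2 CAGA-GFP in 1% FBS DMEM, stimulated with 500 pg/mL TGF-beta after compound addition. %Activity was normalised to no-cell wells (complete cell-killing) and DMSO (no toxicity), and curves were fitted and classified.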
HT1080 IDH1KD tx: qHTS for induction of synthetic lethality in tumor cells producing 2HG: qHTS for the HT-1080-IDH1KD cell line. 2% of 360,000 active. Potency, µM (titrated, usually from 46.1 µM), inactives show top-dose activity, negative = toxicity, actives largely listed as cytotoxic. AID 686971, 2013. HT-1080 IDH1 knockdown viability, ATP luminescence, 48 h;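 also: 0% = DMSO wells and -100% = cell-free medium wells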
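After a 2 h attachment period, IDH1KD HT-1080 cells took pin-transferred compound for 48 h at 37 °C; ATP-based luminescence after 10 min room-temperature reagent incubation reported viability.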
Numbers without * were called inactive; ? = inconclusive; . = no result given; [ ] = another dose, or the depositor's remark. The list is not random: actives were taken first. Their share in the collection is about 17%. Calls follow the shape of the dose curve; as a rule, active = well fitted curve in the direction sought with a large enough effect; inconclusive = small, poorly fitted or top-dose-only effect, or another doubt; inactive = no such curve, though single readings can be large; an effect the other way counts as inactive or inconclusive. Potency is read from the fitted curve at half-maximal effect.

SMILES | DT40 TDP1 no CPT | TDP1 cell CPT | HT1080NT lethal | TGFb inhibitor | HepG2 viability | HT1080 IDH1KD tx
COC(=O)c1c(-c2ccccc2)oc2c1C(OCCO)CCC2 (stereo unspecified) | ? | -21.7% | 16.6% | . | . | 11.4%
Cc1ccc(C(=O)NCCSC(C)(C)C)cc1[N+](=O)[O-] | ? | ? | 10.1% | 0.0% | 6.5% | 11.8%
Cc1ccc(C(C#N)c2ccc3c(C(F)(F)F)cc(C(F)(F)F)nc3n2)cc1 (stereo unspecified) | 18.4µM* | 25.9µM* | 12.0% | -6.0% | -5.4% | 3.5%
COc1cccc(-c2ccc3c(N)c(C(=O)Nc4ccccc4C)sc3n2)c1 | 23.1µM* | ? | . | ? | -20.9% | .
O=C(NCc1ccc(F)cc1Cl)c1ccc(CSCc2ccccc2Cl)o1 | ? | ? | . | 12.6µM* | -32.3% | .
COc1ccccc1N(CC(=O)NC1CCCCC1)S(=O)(=O)c1ccccc1 | ? | -23.6% | -13.9% | 0.9% | 0.8% | -12.8%
N#Cc1c(NC(=O)CCC(=O)O)sc2c1CCCCC2 | -0.1% | 13.4% | 3.2% | 15.2% | 3.7% | 15.0%
CCOc1[nH]c(/N=C/c2ccc(OC)cc2)c(C#N)c1C#N | -11.3% | -29.5% | . | 2.9% | -34.2% | .
Cc1ccc2nc(/C(C#N)=C/c3cn[nH]c3-c3ccc(F)cc3)[nH]c2c1 | 18.4µM* | ? | ? | ? | -6.5% | ?
COc1cc(OC)nc(Nc2nc(C(N)CCc3ccccc3)cs2)n1 (stereo unspecified) | ? | 25.9µM* | -25.4% | ? | -97.2% | ?
CC1(C)C(=O)C=CC(=O)C(C)(C)C(=O)C=CC(=O)C(C)(C)C2=CC=C(O2)C(C)(C)C(=O)C=CC1=O | 0.82µM* | 0.82µM* | -0.4% | -6.2% | -14.8% | ?
Cc1cccc(NC(=O)CCS(=O)(=O)c2ccc3c(c2)n(C)c(=O)c(=O)n3C)c1C | 2.2% | 1.1% | . | -4.9% | -0.9% | .
O=C(Nc1ccc(F)cc1)N1CCN(c2ccc3nnc(-c4ccc(F)cc4)n3n2)CC1 | ? | ? | ? | -5.9% | 12.6% | ?
C/C(=N\NC(=O)c1cccc2ccccc12)c1ccccn1 | 1.46µM* | 1.16µM* | ? | 3.16µM* | -10.8% | ?
CNC(=O)c1c(NC(=O)c2ccc(S(=O)(=O)N3CCC(C)CC3)cc2)sc2c1CCC2 | 23.1µM* | ? | . | -21.9% | -5.0% | .
CCOc1ccc(C(=O)NCC(=O)NCC(c2ccco2)N2CCCCC2)cc1 (stereo unspecified) | -10.8% | -8.1% | 5.6% | 2.0% | 10.0% | 4.4%
COC(=O)c1nc2n(n1)C(c1cccc(Cl)c1)C(C(=O)Nc1ccccc1OC)=C(C)N2 (stereo unspecified) | 4.8% | 13.4% | . | ? | -38.4% | .
Cc1ccc2c(c1)C1CN(C)CCC1N2S(=O)(=O)c1cc(C(F)(F)F)ccc1Cl (stereo unspecified) | ? | ? | -22.8% | ? | -42.6% | -13.3%
CCn1c(=O)c2sccc2n2c(CCCC(=O)Nc3ccc(Oc4ccccc4)cc3)nnc12 | 14.6µM* | ? | . | ? | -12.7% | .
CCOc1ccccc1NC(=O)COC(=O)C12CC3CC(CC(O)(C3)C1)C2 | -28.7% | -27.8% | 2.6% | -10.4% | 1.4% | 3.0%
CC(=O)c1cccc(NC(=O)C2CCN(S(=O)(=O)c3ccc(C)cc3)CC2)c1 | -28.7% | 1.6% | -4.8% | -23.9% | -4.7% | 0.0%[9.24 µM]
CCOC(=O)c1sc(NC(=O)CN2C(=O)NC3(CC(C)CC(C)(C)C3)C2=O)cc1C (stereo unspecified) | 18.4µM* | ? | ? | ? | -46.5% | ?
CN(C[C@H](Cc1ccccc1)N(C[C@H](Cc1cccc2ccccc12)N(CCc1ccccc1)N=O)N=O)N=O | ? | ? | -0.3% | -15.6% | 3.1% | 12.6%
CCOc1cc(C2CC(=O)Nc3c2c(=O)nc(SCc2cccc(Cl)c2)n3C)ccc1O (stereo unspecified) | 8.2µM* | ? | . | -14.1% | -20.3% | .
CCCOc1ccc([N+](=O)[O-])cc1C1NC(=S)NC(c2ccccc2)=C1C(=O)OCC (stereo unspecified) | 20.6µM* | ? | -16.1% | 9.0% | 13.9% | -8.5%
SMILES | DT40 TDP1 no CPT | TDP1 cell CPT | HT1080NT lethal | TGFb inhibitor | HepG2 viability | HT1080 IDH1KD tx
CCN(CC)c1c([N+](=O)[O-])c(=O)n(C)c2ccccc12 | ? | 6.5% | 0.6% | -7.8% | -11.6% | -6.7%
CC1CCCC(NC(=O)COC(=O)c2cc(S(=O)(=O)N3CCOCC3)ccc2F)C1C (stereo unspecified) | -6.4% | 1.6% | 13.1% | 37.1% | 31.3% | -1.4%
COc1ccccc1CNC(=O)c1ccc(-c2nc(CS(=O)c3ccc(C)cc3)c(C)o2)cc1 (stereo unspecified) | 13µM* | ? | . | 12.3% | 8.9% | .
COc1ccc(-n2c(C)cc(C(=O)COC(=O)Cn3cnc4ccccc43)c2C)cc1 | 17.8µM* | 15.8µM* | -9.1% | -19.5% | -10.7% | ?
CC(=O)c1ccc(N2CCN(S(=O)(=O)c3ccc4[nH]c5c(c4c3)CCCC5)CC2)cc1 | 25.9µM* | ? | . | ? | -2.7% | .
COc1cc(C(=O)Nc2ccc3nc(SCc4ccccc4)sc3c2)cc(OC)c1OC | 14.6µM* | 13µM* | . | -30.7% | 4.4% | .
CCc1nnc2c(Nc3ccc(N(CC)CC)cc3C)nc3ccccc3n12 | 18.4µM* | 18.4µM* | . | -6.2% | -9.7% | .
COc1cc2c(cc1OC)CN(C(=O)c1ccc(S(=O)(=O)N3CCCC3)cc1)CC2 | -7.3% | -9.3% | 3.2% | -14.8% | -14.3% | -1.0%
Cc1nn(-c2ccccc2)c2c1c(C)c(CCC(=O)N1CCOCC1)c(=O)n2C | ? | 23.1µM* | 1.1% | 9.8% | -14.9% | 11.1%
Cc1nc(CC(=O)NCC2Cc3cc(F)cc(-c4ccc(F)c(C)c4)c3O2)cs1 (stereo unspecified) | 13µM* | 6.7%[9.04 µM] | . | . | . | .
O=C1C[C@H](c2ccccc2Cl)N1S(=O)(=O)c1ccccc1[N+](=O)[O-] | . | . | . | 2.0% | -1.2% | .
COCCN1Cc2cccc(C(=O)NC(C)c3cccs3)c2C1=O (stereo unspecified) | -14.7% | -23.1% | 12.7% | 19.8% | -1.1% | 7.4%
COc1ccc2nc(C)cc(N3CCN(S(=O)(=O)c4ccccc4F)CC3)c2c1 | 3.26µM* | ? | -10.6% | -19.7% | -44.6% | -3.8%

Source: PubChem
